Results published in PubChem BioAssay (NCATS).
Results filed as inconclusive are left out. Unmarked numbers belong to inactive results. Calls follow the shape of the dose curve; as a rule, active = well fitted cell-killing curve with a large enough effect; inconclusive = small, poorly fitted or top-dose-only effect; inactive = flat fitted curve, though single readings scatter.

Assay: Cell Viability - LYMP1-002 - Assay at 16 hr (AID 948);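 also: 0% = DMSO alone and full effect = 92 µM tetraoctylammonium bromide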
Conditions: LYMP1-002 lymphoblastoid cell viability; series mostly up to 92.2 µM; activity change, negative = cytotoxicity: at the top concentration
Description: NIH Chemical Genomics Center [NCGC]
NIH Molecular Libraries Screening Centers Network [MLSCN]
National Institutes of Environmental Health Sciences [NIEHS]
National Toxicology Program [NTP]
We have developed a 1536-well cell-based assay for quantitative high throughput screening (qHTS) against a number of cell lines to determine in vitro cytotoxicity of small molecules. This particular assay uses a human lymphoblastoid cell line (LYMP1-002) purchased from Coriell Institute for Medical Research.
NCGC Assay Protocol Summary:
The CellTiter-Glo luminescent cell viability assay (Promega) is a homogeneous method to measure the number of viable cells in culture. The end point readout of this assay is based on quantitation of intracellular ATP, an indicator of metabolic activity, using the luciferase reaction. Luciferase catalyzes the oxidation of beetle Luciferin to oxyluciferin and light in the presence of ATP. The luminescent signal is proportional to amount of ATP present.
Using the CellTiter-Glo luminescent cell viability assay, the amount of cellular ATP was measured in the lymphoblastoid cell line with complete culture medium following compound treatment for 16 hours. The assay was performed in opaque white Kalypsys 1536-well plates. In the screen, tetraoctylammonium bromide was used as positive control. Library compounds were measured for their ability to cause acute toxicity in the cell line, as reflected by a decrease in intracellular ATP levels, in a concentration-dependent manner. […] AC50 values were determined from concentration-response data modeled with the standard Hill equation.
qHTS protocol for CellTiter Glo lymphoblastoid cellular assay
[Step] [Parameter] [Value] [Description]
1. Reagent; 5 uL; 2500 lymphoblastoid cells/well
2. Time; 5 hr; 37 C incubation
4. Controls; 23 nL; Tetraoctylammonium bromide 6.4pM to 92 uM
5. Time; 16 hr; 37 C incubation
6. Reagent; 5 uL; CellTiter Glo reagent
7. Time; 30 min; Room Temperature
8. Detection; Luminescence; Viewlux plate reader
Keywords: cell viability, cytotoxicity, lymphoblastoid cell line, luminescence, NTPHTS, NTPHTS_NCGC, NIEHS, DSSTox, MLSMR, MLSCN, NIH Roadmap, qHTS, NCGC

| Compound | activity change, negative = cytotoxicity [%] |
| --- | --- |
| Nc1ccc([N+](=O)[O-])cc1[N+](=O)[O-] | -4.28 |
| COc1ccccc1N | -2.78 |
| Cc1ccc(N)c(C)c1 | -1.82 |
| CCN(CC)N=O | -0.381 |
| Cc1ccc2c(c1N)C(=O)c1ccccc1C2=O | -13.5 |
| Nc1ccc(Cl)c(Cl)c1 | -2.33 |
| S=C1NCCN1 | -4.06 |
| O=S(=O)(Cl)c1ccccc1 | -4.94 |
| Clc1cc(Cl)c(Cl)c(Cl)c1 | -4.22 |
| Cc1cc(-c2ccc(N)c(C)c2)ccc1N | -5.58 |
| O=S(=O)(O)F | -4.32 |
| CCC#N | 0.797 |
| Nc1ccc(Oc2ccc(N)cc2)cc1 | -6.37 |
| CCCCCc1cc(O)cc(O)c1 | -2.92 |
| [O-][Cl+2]([O-])O | -10.4 |
| O=[N+]([O-])c1ccccc1-c1ccccc1 | -6.48 |
| OCCCCO | -2.67 |
| Clc1ccc(C(Cl)(Cl)Cl)c(Cl)c1 | -1.12 |
| C=CCO | -4.05 |
| C=CCBr | -4.37 |

| Compound | activity change, negative = cytotoxicity [%] |
| --- | --- |
| Clc1cccc2ccccc12 | -4.29 |
| O=C(O)C(Cl)(Cl)Br | -2.27 |
| Oc1cccc(Cl)c1Cl | -3.63 |
| COc1ccc(C=O)cc1 | -2.57 |
| CCCCOC(C)=O | 5.03 |
| ClC(Br)Br | 0.667 |
| ClCCCCl | 1.8 |
| CC(C)(Cl)Cl | -2.88 |
| NC1CCC(CC2CCC(N)CC2)CC1 (stereo not given) | 0.631 |
| N#CC(Cl)(Cl)Cl | -5.41 |
| O=[N+]([O-])c1cccc(O)c1 | -7.55 |
| c1ccc(N=NNc2ccccc2)cc1 | -7.8 |
| O=[N+]([O-])c1ccc(O)c([N+](=O)[O-])c1 | 1.48 |
| O=C(O)c1cccc(Cl)c1 | 1.21 |
| C=CC(=O)OCC(CC)CCCC (stereo not given) | -1.9 |
| Cl/C=C/Cl | -1.48 |
| CN(C)C(=O)Cl | -0.942 |
| O=[N+]([O-])c1cc(Cl)c(Cl)cc1Cl | -5.38 |
| CCCCC(=O)Cl | -3.36 |
| Nc1ccc(Cc2ccc(N)cc2)cc1 | -2.82 |
